Experiment [1] is described as follows: binders of probe aFSTL3 on microarray, primary screen, stem cell growth factor project, biochemical, small-molecule microarray, fluorescence 635/667 (AID 1064).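 Note: measures binding of the biotinylated anti-FSTL3 antibody to printed compounds.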 Conditions: higher = more signal.
Experiment [2] is described as follows: binders from COS7 lysate, DM2A8 probe, primary screen, torsin A project, cell lysate, small-molecule microarray, fluorescence 635/667 (AID 1065). The note with it: higher = more signal, COS7 lysate expressing mutant human TOR1A.
The nature of experiment [3]: binders of probe aFGF2 on microarray, primary screen, stem cell growth factor project, biochemical, small-molecule microarray, fluorescence 635/667 (AID 1067).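 Note: measures binding of biotinylated aFGF2 protein to printed compounds on slides; z-score merges feature fluorescence and signal-to-noise across triplicate slides.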 Conditions: higher = more signal.
The nature of experiment [4]: binders of probe aFGF10 on microarray, primary screen, stem cell growth factor project, biochemical, small-molecule microarray, fluorescence 635/667 (AID 1071).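 Note: score merges 667 nm spot intensity and signal to noise from triplicate slides.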 The note with it: higher = more signal.
Experiment [5] concerns the target Neurogenic locus notch homolog protein 2 (Homo sapiens) (UniProt Q04721). The experiment in a line: Notch2 binders on small-molecule microarrays, primary screen, biochemical, small-molecule microarray, 635 nm fluorescence, stem cell growth factors (AID 1073). The note with it: Notch2 binding, higher = more signal.
In experiment [6] the target is Pro-neuregulin-1, membrane-bound isoform (Homo sapiens) (UniProt Q02297). Kind of experiment: NRG1 binders on small-molecule microarrays, primary screen, psychiatric disease protein project, biochemical, small-molecule microarray, fluorescence 635/667 (AID 1075).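 Note: score combines 667 nm spot fluorescence with signal to noise.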 Conditions: NRG1 binding, 635 nm fluorescence, higher = more signal.
The test system of experiment [7] is Neuregulin-1 EGF-like domain. The experiment in a line: binders of neuregulin-1 EGF-like domain, primary screen, biochemical, small-molecule microarray, 635 nm fluorescence (AID 1081).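 Note: binding of the protein to compounds printed on small-molecule microarray slides.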 Conditions: small-molecule microarray binding, higher = more signal.
Experiment [8] can be described thus: FRG1 promoter luciferase signal modulators, primary screen, FRG1 inhibition for FSHD, cell-based, C2C12 myotubes, firefly/Renilla luciferase, luminescence (AID 1084). The note with it: higher = more signal, called active from +8 up or from −8 down.
A short description of experiment [9]: binders of probe aFST on microarray, primary screen, stem cell growth factor project, biochemical, small-molecule microarray, fluorescence 635/667 (AID 1086).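 Note: score merges 667 nm fluorescence with signal-to-noise of each printed compound spot.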 The note with it: higher = more signal.
Experiment [10] is described as follows: binders of probe aHhip on microarray, primary screen, stem cell growth factor project, biochemical, small-molecule microarray, fluorescence 635/667 (AID 1087).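 Note: score merges spot fluorescence at 667nm with spot signal to noise ratio.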 The note with it: higher = more signal.
The subject of experiment [11] is PRMT1 (protein arginine N-methyltransferase 1). The experiment in a line: PRMT1 binders on small-molecule microarrays, primary screen, biochemical, small-molecule microarray, 635 nm fluorescence (AID 1088).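 Note: binding of Prmt1 protein to compounds spotted on small-molecule microarray slides.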 Conditions: small-molecule microarray binding, higher = more signal.
The nature of experiment [12]: yeast growth modulation, basal conditions, primary screen, YJM789 clinical isolate, OD600, 24 h (AID 1089).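 Note: growth of clinical yeast isolate S. cerevisiae YJM 789 seeded 1000 cells per well; test concentration not given here.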 The note with it: S. cerevisiae YJM789 growth, higher = more signal, called active from +8 up or from −8 down.
The nature of experiment [13]: fission yeast growth modulation, primary screen, strain 972, OD600, 24 h, no modulator (AID 1090).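 Note: basal condition with compound alone and no growth modifier present; test concentration not given here.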 The note with it: S. pombe 972 growth, higher = more signal, called active from +8 up or from −8 down.
Experiment [14] is described as follows: S. cerevisiae growth modulation with rapamycin, primary screen, strain BY4716, OD600, 96 h (AID 1091). Note: test concentration not given here. Conditions: higher = more signal, called active from +8 up or from −8 down.
The target in experiment [15] is Torsin-1A-interacting protein 2 (Homo sapiens) (UniProt Q8NFQ8). Kind of experiment: LULL1 binders on small-molecule microarray, primary screen, cell lysate, human LULL1 lysate, 635/667 nm fluorescence (AID 1092).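 Note: score merges per-feature 667 nm fluorescence with signal-to-noise.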 Conditions: hLULL1 lysate binding, 635 nm fluorescence, higher = more signal.
Experiment [16] is described as follows: E. coli growth modulation, two-sided OD650, primary screen, E. coli filamentation project, strain DRC41, 24 h (AID 1093).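 Note: MC1000 strain lacking acrAB efflux and sulA so SOS filamentation is blocked; test concentration not given here.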 The note with it: OD650, 24 h, higher = more signal, called active from +8 up or from −8 down.
Experiment [17] is described as follows: small-molecule microarray binders of probe aLefty2, primary screen, biochemical, biotinylated probe, 635/667 nm fluorescence (AID 1094).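 Note: score merges spot fluorescence near 667 nm with spot signal-to-noise ratio.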 Conditions: higher = more signal.
Experiment [18] has as its system Noggin (protein binding on small-molecule microarray). Kind of experiment: Noggin binders on small-molecule microarray, primary screen, biochemical, 635/667 nm fluorescence (AID 1095).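 Note: score merges 667 nm feature fluorescence with signal to noise over triplicate slides.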 Conditions: 635 nm fluorescence, higher = more signal.
Experiment [19] deals with Neurogenic locus notch homolog protein 3 (Homo sapiens) (UniProt Q9UM47). The experiment in a line: NOTCH3 binders on small-molecule microarray, primary screen, biochemical, 635/667 nm fluorescence (AID 1096). The note with it: NOTCH3 binding, 635 nm fluorescence, higher = more signal.
A short description of experiment [20]: small-molecule microarray binders of probe aEGFR, primary screen, biochemical, biotinylated probe, 635/667 nm fluorescence (AID 1097).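 Note: probe is a biotinylated anti-EGFR antibody binding compounds printed on slides; score combines fluorescence near 667 nm and signal to noise of each spot.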 Conditions: higher = more signal.

The text below walks through data of PubChem BioAssay.

“And” between values parts separate entries of the source, which are not always exact repeats. Identical values can stand only once. The source made the active and inactive calls.

Chain of Neurogenic locus notch homolog protein 2 (Homo sapiens) (Q04721 whole entry, looked up, canonical isoform): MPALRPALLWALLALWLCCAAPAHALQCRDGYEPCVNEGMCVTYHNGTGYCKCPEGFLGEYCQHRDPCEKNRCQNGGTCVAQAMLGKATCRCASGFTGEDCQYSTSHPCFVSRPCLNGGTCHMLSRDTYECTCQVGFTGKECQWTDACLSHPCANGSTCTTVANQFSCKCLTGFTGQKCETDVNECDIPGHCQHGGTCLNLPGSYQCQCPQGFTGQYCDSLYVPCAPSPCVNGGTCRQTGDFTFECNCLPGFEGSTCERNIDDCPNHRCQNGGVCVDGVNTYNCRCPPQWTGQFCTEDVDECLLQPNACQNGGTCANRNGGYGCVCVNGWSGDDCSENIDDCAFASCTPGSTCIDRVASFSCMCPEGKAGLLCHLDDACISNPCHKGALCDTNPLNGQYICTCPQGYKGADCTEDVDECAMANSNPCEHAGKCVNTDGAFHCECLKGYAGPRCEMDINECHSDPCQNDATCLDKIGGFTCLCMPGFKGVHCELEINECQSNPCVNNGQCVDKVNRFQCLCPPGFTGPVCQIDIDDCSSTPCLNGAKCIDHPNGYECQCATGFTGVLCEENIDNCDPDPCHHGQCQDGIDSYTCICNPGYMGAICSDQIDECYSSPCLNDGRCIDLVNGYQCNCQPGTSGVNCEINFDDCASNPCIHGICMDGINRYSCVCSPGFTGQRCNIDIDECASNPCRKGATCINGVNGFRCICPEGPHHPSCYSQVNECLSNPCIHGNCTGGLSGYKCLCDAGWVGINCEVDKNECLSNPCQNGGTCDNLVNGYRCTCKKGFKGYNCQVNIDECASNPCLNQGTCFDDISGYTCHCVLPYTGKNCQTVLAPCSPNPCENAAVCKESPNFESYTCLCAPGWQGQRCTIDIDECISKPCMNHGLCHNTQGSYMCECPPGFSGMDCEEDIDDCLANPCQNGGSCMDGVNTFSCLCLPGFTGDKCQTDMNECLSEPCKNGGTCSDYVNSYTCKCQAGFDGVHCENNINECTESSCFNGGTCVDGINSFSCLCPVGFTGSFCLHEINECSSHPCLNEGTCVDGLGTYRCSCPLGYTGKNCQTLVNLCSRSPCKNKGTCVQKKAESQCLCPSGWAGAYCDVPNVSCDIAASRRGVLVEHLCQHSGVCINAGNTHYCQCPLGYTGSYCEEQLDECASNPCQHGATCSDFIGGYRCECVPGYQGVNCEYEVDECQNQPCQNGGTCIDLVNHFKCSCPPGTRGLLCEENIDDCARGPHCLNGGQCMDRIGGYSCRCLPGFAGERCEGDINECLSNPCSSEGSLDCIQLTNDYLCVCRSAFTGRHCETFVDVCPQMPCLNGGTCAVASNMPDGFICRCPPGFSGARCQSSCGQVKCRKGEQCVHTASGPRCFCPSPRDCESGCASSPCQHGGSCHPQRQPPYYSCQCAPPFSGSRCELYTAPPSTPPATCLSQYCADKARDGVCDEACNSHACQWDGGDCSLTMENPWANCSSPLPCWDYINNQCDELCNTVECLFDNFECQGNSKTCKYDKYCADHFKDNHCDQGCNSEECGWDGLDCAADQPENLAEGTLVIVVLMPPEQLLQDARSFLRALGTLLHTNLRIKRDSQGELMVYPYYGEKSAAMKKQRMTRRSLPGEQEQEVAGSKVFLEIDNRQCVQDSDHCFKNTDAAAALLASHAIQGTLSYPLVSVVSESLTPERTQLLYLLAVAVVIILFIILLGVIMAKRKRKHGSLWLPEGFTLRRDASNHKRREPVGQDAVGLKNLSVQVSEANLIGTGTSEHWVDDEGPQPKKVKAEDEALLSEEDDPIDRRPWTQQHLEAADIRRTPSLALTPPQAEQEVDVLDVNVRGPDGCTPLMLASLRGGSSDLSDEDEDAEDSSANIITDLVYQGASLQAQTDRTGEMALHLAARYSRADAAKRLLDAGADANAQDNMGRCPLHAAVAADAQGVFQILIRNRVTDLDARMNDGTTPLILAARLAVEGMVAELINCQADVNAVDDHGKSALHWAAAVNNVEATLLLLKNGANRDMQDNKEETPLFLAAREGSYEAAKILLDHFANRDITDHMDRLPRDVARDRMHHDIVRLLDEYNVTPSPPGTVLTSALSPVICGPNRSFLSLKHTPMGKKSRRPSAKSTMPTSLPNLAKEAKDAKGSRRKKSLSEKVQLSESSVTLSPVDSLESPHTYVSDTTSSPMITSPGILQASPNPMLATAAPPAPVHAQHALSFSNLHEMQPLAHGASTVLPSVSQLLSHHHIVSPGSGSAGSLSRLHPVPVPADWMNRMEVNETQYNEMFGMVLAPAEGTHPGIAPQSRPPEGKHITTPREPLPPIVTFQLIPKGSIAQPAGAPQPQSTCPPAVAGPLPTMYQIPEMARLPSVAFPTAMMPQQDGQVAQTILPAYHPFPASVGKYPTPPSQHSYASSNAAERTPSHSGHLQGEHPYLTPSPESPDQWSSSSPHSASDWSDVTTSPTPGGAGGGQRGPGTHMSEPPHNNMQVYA
Chain of Pro-neuregulin-1, membrane-bound isoform (Homo sapiens) (Q02297 whole entry, looked up, the tested form may be a part, canonical isoform): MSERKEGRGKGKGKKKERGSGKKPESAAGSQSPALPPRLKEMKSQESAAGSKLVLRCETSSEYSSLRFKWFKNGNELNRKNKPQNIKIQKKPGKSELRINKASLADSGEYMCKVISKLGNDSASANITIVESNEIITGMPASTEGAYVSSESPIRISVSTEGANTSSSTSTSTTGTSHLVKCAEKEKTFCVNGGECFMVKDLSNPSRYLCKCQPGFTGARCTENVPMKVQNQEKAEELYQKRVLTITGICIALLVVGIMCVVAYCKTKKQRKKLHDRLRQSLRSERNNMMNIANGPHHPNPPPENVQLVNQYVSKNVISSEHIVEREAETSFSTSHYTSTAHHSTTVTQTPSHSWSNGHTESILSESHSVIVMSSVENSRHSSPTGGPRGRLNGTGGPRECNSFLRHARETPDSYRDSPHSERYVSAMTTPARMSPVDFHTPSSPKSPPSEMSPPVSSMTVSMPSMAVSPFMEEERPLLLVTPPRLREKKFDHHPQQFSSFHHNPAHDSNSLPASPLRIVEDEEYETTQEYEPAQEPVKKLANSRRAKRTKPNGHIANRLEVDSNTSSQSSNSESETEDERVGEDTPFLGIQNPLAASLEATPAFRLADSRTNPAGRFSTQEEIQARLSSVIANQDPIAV
Chain of Torsin-1A-interacting protein 2 (Homo sapiens) (Q8NFQ8 whole entry, looked up): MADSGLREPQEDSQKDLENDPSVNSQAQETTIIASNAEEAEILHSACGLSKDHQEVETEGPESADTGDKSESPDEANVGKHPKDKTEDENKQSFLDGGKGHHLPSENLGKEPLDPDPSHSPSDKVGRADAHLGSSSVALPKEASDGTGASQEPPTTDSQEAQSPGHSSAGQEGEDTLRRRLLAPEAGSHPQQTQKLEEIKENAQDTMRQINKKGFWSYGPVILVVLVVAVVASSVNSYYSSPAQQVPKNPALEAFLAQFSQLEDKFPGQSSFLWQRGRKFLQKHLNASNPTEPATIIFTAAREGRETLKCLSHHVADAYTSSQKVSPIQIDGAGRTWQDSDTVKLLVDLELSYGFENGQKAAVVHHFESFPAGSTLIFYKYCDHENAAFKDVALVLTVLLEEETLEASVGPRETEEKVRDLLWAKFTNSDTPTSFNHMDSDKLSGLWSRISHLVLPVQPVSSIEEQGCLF

Regarding `CCCCCN1CC=CC23O[C@@H]4C=CCCOC(=O)C4[C@H]2C(=O)N(C(C)CO)[C@@H]3C1=O` (stereo not given in full), the composite z-score in experiment [1] was -1.32 and 1.66; in [2] it was 0.852 and -1.23; in experiment [3], -0.0341 and -0.148; in experiment [4], -0.202 and -0.431; in experiment [5], -0.88 and -0.932; in [6], 1.03 and 1.11. The composite z-score was 1.54 and 1.32 in experiment [7]; -0.678 and 0.24 in experiment [9]; -1.02 and -0.274 in experiment [10]; 0.432 and 0.967 in [11]; 1.01 and 2.94 in experiment [15]; -0.401 and 0.157 in experiment [17]. Moreover, the composite z-score was 0.157 and 0.362 in [18]; 0.311 and 0.388 in experiment [19]; -0.386 and -0.253 in [20]. The z-score is 0.212 (inactive) and 0.0905 (inactive) in [8]; -0.772 (inactive) and 0.61 (inactive) in [12]; -0.328 (inactive) and 0.278 (inactive) in experiment [13]; -1.48 (inactive) and 0.779 (inactive) in experiment [14]; 1.78 (inactive) and 1.58 (inactive) in experiment [16].

As to `CC(C)C(=O)N[C@@H]1CCCN1C(=O)C=Cc1ccccc1`, the composite z-score is -0.46 in experiment [1]; 0.323 in experiment [2]; -0.0781 in [3]; 0.405 in experiment [4]; 0.99 in experiment [5]; 0.208 in [6]. Moreover, the composite z-score in [7] was 1.07; in [9], 0.125; in experiment [10], -0.0994; in experiment [11], 0.731; in experiment [15], 0.783; in experiment [17] it was -0.14. The composite z-score was determined as 0.783 in experiment [18], 0.786 in [19] and 0.0289 in experiment [20]. Besides, the z-score in [8] is -0.416 (inactive); in [12], -0.91 (inactive); in experiment [13], -0.0986 (inactive); in experiment [14] it was -0.307 (inactive); in [16], 1.03 (inactive).

As to `C=CCN(C(=O)C1N(CCOCCO)C(=O)C2C(C(=O)O)C3C=CC21O3)C(C)(C)C` (stereo not given), the composite z-score was 0.977 and 0.412 in experiment [1]; -0.768 and -0.863 in [2]; -0.25 and -0.262 in experiment [3]; -1.82 and -1.11 in experiment [4]; -2.44 and -1.36 in experiment [5]; -0.774 and -0.717 in experiment [6]. In addition, the composite z-score was -0.643 and -0.383 in experiment [7]; -1.09 and -1.91 in [9]; -0.175 and 0.0156 in experiment [10]; -1.26 and -0.124 in experiment [11]; -1.29 and -1.44 in experiment [15]; -0.251 and -0.197 in [17]. Moreover, the composite z-score was -2.02 and -1.83 in experiment [18]; -1.49 and -0.757 in experiment [19]; -0.323 and -0.241 in experiment [20]. For the same compound, the z-score in [8] is 0.97 (inactive) and -0.383 (inactive); in experiment [12] it was -0.419 (inactive) and -0.683 (inactive); in experiment [13], -0.378 (inactive) and -0.505 (inactive); in experiment [14] it was -0.357 (inactive) and -0.658 (inactive); in experiment [16], 0.389 (inactive) and 0.267 (inactive).

As for `C=CCN1C(=O)[C@]2(O[C@H](CCn3cc(CCO)nn3)[C@@H]([Si](C)(C)c3ccc(OC)cc3)[C@@H]2C)c2cc(N3C(=O)c4cccc5cccc3c45)ccc21`, the composite z-score is -0.298 and -0.359 in [1]; 1.1 and -0.4 in experiment [2]; -0.0069 and -0.0563 in experiment [3]; 0.678 and 0.735 in experiment [4]; 0.285 and 0.226 in experiment [5]; 1.19 and 0.465 in experiment [6]. The composite z-score in [7] is 1.03; in experiment [9] it was 0.115 and -0.305; in experiment [10], -0.0618 and 0.157; in [11], 1.27 and 1.46; in [15], 1.73 and 1.57; in [17], -0.166 and -0.177. Moreover, the composite z-score in [18] was 0.708 and 0.778; in experiment [19] it was 0.644 and 0.979; in experiment [20], -0.0828 and -0.238. Further, the z-score in experiment [8] was -2.77 (inactive) and -2.7 (inactive); in experiment [12] it was 1.25 (inactive) and 0.648 (inactive); in experiment [13], 1.82 (inactive) and 1.64 (inactive); in experiment [14], 36.8 (active) and 36.6 (active); in experiment [16], 1.43 (inactive) and 0.793 (inactive).

For `CO[C@H]1COC(=O)[C@H](C)NC(=O)CC=C[C@@H](C)[C@H](OC)COC(=O)CC=C[C@@H]1C`, the composite z-score in experiment [1] is -0.748; in [2] it was 2.16; in experiment [3], -0.125; in [4], -0.0919; in experiment [5] it was -0.362; in experiment [6], -0.745. Also, the composite z-score is 0.0232 in [7]; -0.0994 in experiment [9]; 0.201 in experiment [10]; 1.4 in experiment [11]; -0.247 in [15]; -0.235 in [17]. The composite z-score was 1.32 in experiment [18], 0.164 in experiment [19] and 0.0556 in experiment [20]. Also, the z-score in experiment [8] was -0.628 (inactive); in [12], 1.17 (inactive); in experiment [13], 0.306 (inactive); in [14], 1.13 (inactive); in experiment [16], 1.3 (inactive).

`Cc1ccc(S(=O)(=O)OC[C@@H]2CN3[C@@H](CC[C@@H](C)[C@@H]3c3ccc(Br)cc3)C(=O)O2)cc1`: the composite z-score in [1] was -0.14 and -0.482; in [2], 0.299 and 0.063; in experiment [3], -0.0502 and 0.0062; in [4], 0.251 and 0.369; in [5], 0.246 and 0.663; in [6], 0.311 and 0.0379. Further, the composite z-score was 0.168 and 1.07 in experiment [7]; 0.447 and 0.166 in experiment [9]; 0.21 and 0.268 in [10]; 0.353 and 1.4 in [11]; 0.454 and 0.845 in experiment [15]; -0.0389 and -0.205 in experiment [17]. The composite z-score in experiment [18] was 0.0884 and 0.47; in [19], -0.0776 and 0.686; in experiment [20], 0.0519 and -0.0671. Moreover, the z-score is 0.472 (inactive) and -0.0959 (inactive) in experiment [8]; -0.464 (inactive) and 0.544 (inactive) in [12]; -0.252 (inactive) and 0.102 (inactive) in [13]; -0.182 (inactive) and 0.777 (inactive) in experiment [14]; 0.199 (inactive) and -0.206 (inactive) in [16].
